Compound activity (PubChem BioAssay)
Compounds with a hit are over-represented: about 2.3% of the library has one in this group of screens.
pAkt inh: HTS Assay for Inhibitors of Akt Phophorylation: Primary Screen; 360,000 tested, 0.32% active; activity change, % for hits at 50 µM; Neuro2A IGF-stimulated pAkt S473 HTRF, 20 min; hits give low values; in the data active = activity change below about -80%; inconclusive = mostly about -51% to -80%
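Neuro2A cells in DMEM with 0.5% FBS, overnight at 37 deg C, given compound at single 50 µM final, then IGF (6 nM final) for 20 min at 37 deg C. Lysed; phospho-Akt Ser473 by HTRF after 24 h, 665/615 ratio.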
Abeta yeast res: qHTS for compounds that reverse cellular toxicity of Amyloid beta (A-beta) peptide in yeast: Primary Screen; yeast expressing A-beta42, growth rescue, OD600, 48 h; response scale: 0% DMSO, 100% iron-clioquinol control; Potency, µM (top dose mostly 46.1 µM), usual class: activators; 410,000 tested, 0.063% active; AID 1347071, 2019; note: nearly all actives have a fitted effect of over 55% in size
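Growth rescue measured by 600 nm absorbance after 48 h yeast culture at 30 C with compound. Values normalized between DMSO and an equimolar ferric chloride plus clioquinol control.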
TDP-43 yeast inh: qHTS of TDP-43 Inhibitors; TDP-43 expressing yeast growth rescue, BacTiter-Glo, 24 h; AID 652104, 2013; Potency, µM (highest dose often 46.1 µM), usual class: activators; 410,000 tested, 1.8% active; note: nearly all actives have a fitted effect of over 50% in size
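Galactose-induced TDP-43 yeast, OD600=0.02, compound pinned; 24 hr, 30 deg C; BacTiter-Glo luminescence for growth. Inhibitors of TDP-43 toxicity read as activators.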
aSyn yeast inh: qHTS of alpha-syn Inhibitors. Yeast expressing alpha-synuclein, growth rescue, BacTiter-Glo, 24 h. Potency, µM (titrated, usually from 46.1 µM), actives largely listed as activators. 370,000 tested, 0.14% active; note: nearly all actives have a fitted effect of over 65% in size
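Screening used galactose-induced yeast with toxic alpha-synuclein levels, exposed to compound for 24 hr at 30 deg C. Cell growth, read with BacTiter-Glo luminescence, gave the measured signal.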
FUS suppressor: qHTS for Suppressors of FUS Proteinopathy: Primary screen using FUS-linked yeast assay; S. cerevisiae FUS-expressing, growth rescue, OD600, 24 h; Potency, µM (series often up to 76.6 µM), most hits filed as activators; 390,000 tested, 0.24% active; note: nearly all actives have a fitted effect of over 55% in size
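Quantitative HTS measuring growth restoration of FUS-toxic yeast. Galactose-induced cells (OD 0.005) were exposed 24hr at 30C to compounds at several concentrations, then absorbance at 600 nm was recorded.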
Of the large screens only hits and unclear results are named; the others gave an inactive call. Unless noted, calls come from the whole dose curve; as a rule, active = well fitted curve in the direction sought with a large enough effect; inconclusive = small, poorly fitted or top-dose-only effect, or another doubt; inactive = no such curve, though single readings can be large; an effect the other way counts as inactive or inconclusive.

Cc1cccc(OCCCCn2c(C3CC(=O)N(c4ccccc4Cl)C3)nc3ccccc32)c1 (configuration not stated)	none (no result: pAkt inh, aSyn yeast inh)
COc1ccc(OC)c(CNC(=O)C2CCN(S(=O)(=O)c3cn(C)cn3)CC2)c1	none (no result: pAkt inh, aSyn yeast inh)
COc1ccc(OC)c(S(=O)(=O)N2CCC(c3ccncc3)CC2)c1	none (no result: pAkt inh, aSyn yeast inh)
Cc1ccc(Nc2ccc(C(=O)O)cc2[N+](=O)[O-])cc1	TDP-43 yeast inh 2.8µM
Cc1ccc(CNC(=O)CN(C)S(=O)(=O)c2ccc3c(c2)c(=O)n(C)c(=O)n3C)cc1	none (no result: pAkt inh, aSyn yeast inh)
CC1(C)Cc2c(C#N)c(N3CCN(C(=O)c4ccccc4)CC3)nc(Cc3ccccc3)c2CO1	none
Cn1ccsc1=NC(=O)c1ccc(Cl)cc1	TDP-43 yeast inh 11.2µM
COc1cc(OC)c(C2CC(=O)N3CN(c4ccccc4)CSC3=C2C#N)cc1OC (configuration not stated)	FUS suppressor inconclusive
Cc1ccc(CNC(=O)C2CCN(S(=O)(=O)c3ccc4c(c3)CCCN4C(=O)C3CCC3)CC2)cc1	none (no result: pAkt inh, aSyn yeast inh)
CCOC(=O)/C(C#N)=C/c1c(OCC)n(CC)c2ccccc12	TDP-43 yeast inh 12.6µM (no result: FUS suppressor)
O=C(OC1CCOC1=O)c1cc(-c2cccs2)nc2ccccc12 (configuration not stated)	TDP-43 yeast inh 25µM
CCOC(=O)C1CCN(C(=O)c2nn(-c3ccc(C)cc3)c(=O)n(C)c2=O)CC1	none (no result: pAkt inh, aSyn yeast inh)
Cc1cc(C)c(C(N)=O)c(SCC(=O)c2cc(C)n(-c3cc(C)on3)c2C)n1	TDP-43 yeast inh 35µM
CCOc1ccc(-n2cc(-c3ccccc3)c3c(N4CCN(c5ccccc5OC)CC4)ncnc32)cc1	none (no result: pAkt inh, aSyn yeast inh)
Cc1ccc(C(=O)Nc2onc3c2CCCC3)cc1	TDP-43 yeast inh inconclusive (no result: pAkt inh, aSyn yeast inh)
O=C(O)C1C2C=CC(CC2)C1C(=O)O (configuration not stated)	Abeta yeast res inconclusive, TDP-43 yeast inh 20µM, FUS suppressor inconclusive
Cc1nc(SCC(=O)NCc2ccc3c(c2)OCO3)c(C#N)c2c1CCCC2	TDP-43 yeast inh inconclusive, aSyn yeast inh 17.8µM
COC(=O)c1sc2cccc(F)c2c1S(=O)(=O)N1CCN(c2cccc(C)c2)C(C)C1 (configuration not stated)	TDP-43 yeast inh inconclusive (no result: pAkt inh, aSyn yeast inh)
CCN(Cc1ccccc1)C(=O)Cn1c(=O)n(-c2cccc(C)c2)c(=O)c2c1c1cc(OC)ccc1n2C	none (no result: pAkt inh, aSyn yeast inh)
CN1c2ccccc2-c2nc3ccccc3n2C1c1cccs1 (configuration not stated)	TDP-43 yeast inh 7.1µM
N#Cc1c2c(c(Cl)n3c1nc1ccccc13)CCCC2	none (no result: pAkt inh, Abeta yeast res, TDP-43 yeast inh, FUS suppressor)
COc1ccc(Br)c(C(=O)N2CCN(S(=O)(=O)/C=C/c3ccccc3)CC2)c1	TDP-43 yeast inh 13µM
O=C(NCc1ccccc1)C1=C[C@@H](c2coc3ccccc3c2=O)C[C@@H](OCc2ccc(CO)cc2)O1	FUS suppressor inconclusive
COC(=O)C1=NN(C(=O)c2ccc(C)cc2)C(O)(c2ccc(Cl)cc2)C1 (configuration not stated)	TDP-43 yeast inh inconclusive, aSyn yeast inh 11µM, FUS suppressor inconclusive
Cc1ccc(S(=O)(=O)NCCc2cn3c(C)csc3n2)cc1	none (no result: pAkt inh, aSyn yeast inh)
C[C@]12c3[nH]c4ccc(Cl)cc4c3CCN1C(=O)[C@@H](CC(=O)NCC13CC4CC(CC(C4)C1)C3)C[C@@H]2C(=O)N1CCCCC1	aSyn yeast inh 15.8µM
Cc1ccc(/C(O)=C2\C(=O)C(=O)N(CCc3c[nH]c4ccccc34)C2c2cccnc2)cc1 (configuration not stated)	FUS suppressor 35µM
COc1ccc(-c2noc(C3CC(=O)N(c4cc(C)cc(C)c4)C3)n2)cc1 (configuration not stated)	TDP-43 yeast inh inconclusive (no result: pAkt inh, aSyn yeast inh)
O=S(=O)(Nc1ccc(-c2ccc(N3CCCCC3)nn2)cc1)c1ccc(OC(F)(F)F)cc1	FUS suppressor inconclusive (no result: pAkt inh, aSyn yeast inh)
Cc1ccc(C)c(S(=O)(=O)N2C(=S)NC(=O)C2C(C)C)c1 (configuration not stated)	TDP-43 yeast inh 35µM
CCNc1nc(N2CCCCC2)nc(-n2nnc(C(=O)OCC)c2C)n1	TDP-43 yeast inh 18µM
CCCCNC(=O)c1cnc2sc(N3CCCCCC3)nn2c1=O	none (no result: pAkt inh, aSyn yeast inh)
CCCN(CC(=O)Nc1cccc(Br)c1)CC(=O)Nc1ccc(F)c(F)c1F	TDP-43 yeast inh 14.1µM, aSyn yeast inh inconclusive
CN(C1=C(NC(=O)c2ccccc2)C(=O)c2ccccc2C1=O)C1CCS(=O)(=O)C1 (configuration not stated)	none
Fc1ccc(NCc2cccn2-c2nnc(N3CCOCC3)s2)cc1	none (no result: pAkt inh)
Cc1cccc(-c2nc3nc(C)cc(NC(C)c4ccccc4)n3n2)c1 (configuration not stated)	TDP-43 yeast inh 25µM (no result: pAkt inh)
CC(C)CC(=O)Nc1cccc(-c2cn3cccnc3n2)c1	none (no result: pAkt inh, aSyn yeast inh)
O=C(c1ccc(COc2ccccc2Cl)o1)N1CCN(c2ccccc2)CC1	TDP-43 yeast inh 35.5µM
CCCCCCCCn1cc(C(C)=O)c(=O)[nH]c1=O	TDP-43 yeast inh 13µM
Cc1cccc(CC(=O)Nc2ccc3nc(N4CCC(C)CC4)cc(C)c3c2)c1	none (no result: pAkt inh, aSyn yeast inh)
COc1ccc(Oc2nc(C)nc3c2oc2ccccc23)cc1	TDP-43 yeast inh 16µM
CC(=O)c1ccc(OCc2cc(C(=O)NC(C)c3cnn(C)c3)no2)cc1 (configuration not stated)	none
COc1ccc(CNC(=O)C(c2ccc(C)cc2)N(Cc2cccs2)C(=O)c2ccc3c(c2)OCCO3)cc1 (configuration not stated)	FUS suppressor 5µM
CCOc1ccc(S(=O)(=O)N2CCN(c3nc(-c4ccccc4)nc4ccccc34)CC2)cc1OCC	none (no result: pAkt inh, Abeta yeast res, TDP-43 yeast inh, FUS suppressor)
Cc1ccccc1-c1nc(NCC2CC2)nc2ccsc12	TDP-43 yeast inh inconclusive
Cc1ccccc1C(=O)Nc1ccc2nc(SCC(=O)N3CCc4ccccc43)sc2c1	none (no result: pAkt inh, aSyn yeast inh)
COc1ccc(-c2noc(C3CC(=O)N(c4ccc(C)c(F)c4)C3)n2)c(OC)c1 (configuration not stated)	TDP-43 yeast inh 13µM, FUS suppressor inconclusive (no result: pAkt inh, aSyn yeast inh)
CCCn1nc(C(=O)N2CCN(S(=O)(=O)c3ccc(C)c(C)c3)CC2)c2ccccc2c1=O	TDP-43 yeast inh 35µM, FUS suppressor inconclusive
Cc1cccc(N(CC(=O)NCCSCc2ccc(Cl)cc2)S(C)(=O)=O)c1C	Abeta yeast res inconclusive, TDP-43 yeast inh 16µM (no result: pAkt inh, aSyn yeast inh)
N#Cc1ccccc1CSc1nc2ccsc2c(=O)n1Cc1ccccn1	TDP-43 yeast inh inconclusive
Cc1ccc(-c2nnc(SCC(=O)N3CCc4ccccc43)o2)cc1	none (no result: pAkt inh, aSyn yeast inh)
CC1=C(C(=O)N2CCc3ccccc32)C2(CCC(C)CC2)OC1=O (configuration not stated)	TDP-43 yeast inh 12.6µM (no result: pAkt inh, aSyn yeast inh)
Cc1ccc(C23CC4CC(CC(NC(=O)NC(C)(C)CO)(C4)C2)C3)cc1	TDP-43 yeast inh 22µM (no result: pAkt inh, aSyn yeast inh)
COc1ccc(OC)c(C(=O)c2coc3ccc(OC(C)=O)cc23)c1	none
Cc1ccc2c(c1)N(C(=O)N1CCC(C(=O)NCc3ccccc3C)CC1)CC(C)O2 (configuration not stated)	none (no result: pAkt inh, aSyn yeast inh)
Cc1cc(/C=C2\NC(=S)N(C)C2=O)ccc1N1CCCC1	none
Cn1nc(-c2ccc(F)cc2)nc2c(=O)n(C)c(=O)nc1-2	none (no result: pAkt inh, Abeta yeast res, TDP-43 yeast inh, FUS suppressor)
C=CCC[C@@H](Cc1ccc(F)cc1)C(=O)OC[C@@H]1CCCN1C(=O)[C@H](CC=C)CC(=O)N[C@H](CO)Cc1ccccc1	TDP-43 yeast inh inconclusive, aSyn yeast inh inconclusive, FUS suppressor 20µM
